About 300 (0.45%) of roughly 67,000 compounds showed an effect of 50% or more. The entries come from a sample that favours strong results as a whole.
biological target: Polyketide synthase Pks13 (Mycobacterium tuberculosis (strain ATCC 25618 / H37Rv)) (UniProt I6X8D2); assay: Mycobacterium tuberculosis Polyketide synthase 13 Thioesterase (PKS13); format: functional; design: scale not given: in the data most compounds retested in dose-response had high values; conditions: 30 µM
Sequence (I6X8D2 whole entry): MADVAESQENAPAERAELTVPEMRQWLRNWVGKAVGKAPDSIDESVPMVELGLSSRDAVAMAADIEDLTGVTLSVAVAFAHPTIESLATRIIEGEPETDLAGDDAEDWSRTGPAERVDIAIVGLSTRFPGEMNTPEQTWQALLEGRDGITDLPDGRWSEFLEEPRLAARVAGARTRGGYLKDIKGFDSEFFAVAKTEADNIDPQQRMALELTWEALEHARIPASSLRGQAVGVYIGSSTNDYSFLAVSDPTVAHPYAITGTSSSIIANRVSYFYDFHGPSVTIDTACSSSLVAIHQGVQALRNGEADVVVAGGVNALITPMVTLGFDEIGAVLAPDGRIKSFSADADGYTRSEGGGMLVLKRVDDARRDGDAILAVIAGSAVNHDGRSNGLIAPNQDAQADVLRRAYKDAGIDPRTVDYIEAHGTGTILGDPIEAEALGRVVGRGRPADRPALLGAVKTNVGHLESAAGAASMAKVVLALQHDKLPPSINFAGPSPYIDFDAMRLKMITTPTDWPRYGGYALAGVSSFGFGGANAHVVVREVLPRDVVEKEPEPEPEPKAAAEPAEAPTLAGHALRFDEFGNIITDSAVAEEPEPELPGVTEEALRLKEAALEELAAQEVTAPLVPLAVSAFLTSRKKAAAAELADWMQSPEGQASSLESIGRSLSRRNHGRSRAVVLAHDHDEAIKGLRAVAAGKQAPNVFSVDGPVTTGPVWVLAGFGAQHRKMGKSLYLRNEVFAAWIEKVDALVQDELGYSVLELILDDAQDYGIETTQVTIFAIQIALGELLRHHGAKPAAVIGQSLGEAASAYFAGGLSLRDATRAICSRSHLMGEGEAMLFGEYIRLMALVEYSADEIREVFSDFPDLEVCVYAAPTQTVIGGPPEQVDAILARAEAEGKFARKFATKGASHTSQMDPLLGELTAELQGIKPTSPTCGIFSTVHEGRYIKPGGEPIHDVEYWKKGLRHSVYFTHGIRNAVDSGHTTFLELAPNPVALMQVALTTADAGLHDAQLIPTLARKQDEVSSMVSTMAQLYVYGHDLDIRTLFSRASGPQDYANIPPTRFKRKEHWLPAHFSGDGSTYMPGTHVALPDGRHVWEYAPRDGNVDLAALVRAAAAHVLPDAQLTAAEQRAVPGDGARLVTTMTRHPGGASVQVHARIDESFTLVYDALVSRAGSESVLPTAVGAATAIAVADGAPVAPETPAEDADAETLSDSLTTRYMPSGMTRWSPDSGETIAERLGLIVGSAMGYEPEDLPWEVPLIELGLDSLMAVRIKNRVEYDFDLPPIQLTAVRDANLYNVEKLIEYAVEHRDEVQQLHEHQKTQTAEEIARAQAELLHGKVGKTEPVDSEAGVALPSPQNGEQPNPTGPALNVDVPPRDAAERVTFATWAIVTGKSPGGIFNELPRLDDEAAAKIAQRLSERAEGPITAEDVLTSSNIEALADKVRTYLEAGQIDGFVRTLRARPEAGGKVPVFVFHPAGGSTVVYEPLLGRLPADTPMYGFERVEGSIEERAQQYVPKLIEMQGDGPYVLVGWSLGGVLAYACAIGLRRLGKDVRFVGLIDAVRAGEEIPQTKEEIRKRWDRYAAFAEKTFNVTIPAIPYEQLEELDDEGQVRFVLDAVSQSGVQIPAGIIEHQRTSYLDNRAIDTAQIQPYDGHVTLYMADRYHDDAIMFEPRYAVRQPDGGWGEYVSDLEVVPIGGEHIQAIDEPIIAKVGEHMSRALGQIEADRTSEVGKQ

Structure (SMILES) | Percent Effect
Cc1cccc(C)c1Oc1ncccc1CNC(=O)C1(C)CCCNC1 (configuration not stated) | -21.7%
O=C(NCCCn1nc2ccccn2c1=O)NCc1ccccc1 | 2.17%
CC(=O)N1CC[C@H]2OCC[C@@]2(C(=O)NCCc2ccccn2)C1 | -18.1%
COc1cccc(-c2cccc(CN3C[C@@H]4CC[C@H](C3)N(C)C4=O)c2)c1 | 6.34%
O=c1[nH]c(NCCCO)nc2c1C1(CCCC1)Cc1ccccc1-2 | 55.4%
Cc1cccc(CN2C(=O)CC[C@@H]3[C@H]2CCN3Cc2nccn2C)n1 | -58.5%
CC(C)CN1CCS(=O)(=O)[C@@H]2CCN(S(=O)(=O)N(C)C)CC[C@@H]21 | -30.1%
CNC(=O)c1cc2c(nc1NCC(C)C)CCN(S(C)(=O)=O)CC2 | 51%
Cc1cc(CNC(=O)c2ccno2)c(C)o1 | -13.1%
CC(C)(C)OCCN1CCCC1c1nc(Cc2ccc(F)cc2)no1 (configuration not stated) | 74.9%
O=C(c1cnn(-c2ccccc2)c1)N1CCN(c2cnccn2)CC1 | -16.8%
CC(C)c1cc(C(=O)N2C[C@H]3CC[C@@H]2CN(Cc2ccccn2)C3)no1 | -30.6%
Cc1c(C(=O)NCCCC(N)=O)sc2ccc(F)cc12 | 0.295%
CNc1cncc(C2CCCN2c2cc(C)ncn2)n1 (configuration not stated) | 55%
CSc1nccc(N2CCC3(CCCN(CC4CC4)C3)C2)n1 (configuration not stated) | -0.995%
CCc1noc(CN(CCC2CCCCC2)CC(N)=O)n1 | 6.76%
CC(=O)N1C[C@@H](c2ccsc2)[C@@H]2CN(Cc3ccccc3Cl)CC[C@@H]21 | 9.76%
CNC(=O)c1cc2c(nc1NC(C)C)CCN(C(=O)NC(C)C)CC2 | 29.7%
Cc1cnc(CNC(=O)[C@@]23CCO[C@@H]2CCN(c2ncccn2)C3)cn1 | -4.01%
c1csc(-c2noc(CCCN3CCCC3Cn3cccn3)n2)c1 (configuration not stated) | -2.79%
OCCCN1CCCC1c1nc(Cc2ccc(F)cc2)no1 (configuration not stated) | 11.8%
CO[C@@H]1CCC[C@@H](N(C)C(=O)c2cn3cc(C)ccc3n2)[C@H]1O | -3.51%

Structure (SMILES) | Percent Effect
O=S(=O)(c1ccc(N2CCCCC2)c2nonc12)N1CCCCC1 | 29.3%
Cc1cc(C)n(-c2cncc(NCCNS(C)(=O)=O)n2)n1 | 59.2%
CCOCC(=O)N1C[C@H]2CN(CC3CC3)C(=O)[C@H]2C1 | -37.5%
Cc1nn(C)cc1C1=NS(=O)(=O)N(C)C(C(=O)Nc2ccc(Br)cc2)=C1 | 57.7%
CCOCC1CN(C(=O)c2cccs2)Cc2cnn(CC3CC3)c21 (configuration not stated) | 80.6%
CNC[C@H]1CC[C@H](c2cc(CN(C)C(=O)c3cnccn3)n(C)n2)CC1 | -6.04%
COc1ccc(NC(C)C(=O)N2CCCC2)cn1 (configuration not stated) | 67.9%
CC(C)CNC(=O)c1cn(-c2ccccn2)c(=O)c2ccccc12 | 42.5%
O=C(c1cccc(F)c1)N1CC[C@H]2[C@H]1CCN2CC1CCOCC1 | -17.7%
CCc1cccc2cc(CNCCCN3CCOCC3)c(=O)[nH]c12 | 16.5%
CC(=O)N1CCCC(c2ccc(Br)cn2)C1 (configuration not stated) | -6.19%
CCN1CCc2cc(C(=O)N(C)C)c(NCC3CC3)nc2CC1 | -12.5%
CCN(CC)C(=O)c1cc(C2CCCN2C)ccn1 (configuration not stated) | 88.5%
c1cncc(CO[C@H]2CC[C@H]3[C@@H]2OCCN3C2CCOCC2)c1 | 2.72%
CS(=O)(=O)CCSc1n[nH]c(-c2ccc3c(c2)CCC3)n1 | 1.98%
CCC(CNC(=O)COC)Oc1cccc(F)c1 (configuration not stated) | 60.4%
COCCN1C[C@H]2CN(Cc3cccc(OC(F)(F)F)c3)CCN2C1=O | -30.8%
CC1=N[C@@]2(CC[C@@H]3CN(S(C)(=O)=O)C[C@@H]32)C(=O)N1CC(C)C | 75.9%
N#Cc1cccnc1N1CCCC(CO)(CCOc2ccccc2)C1 (configuration not stated) | -13.7%
c1cc(CN2C[C@@H]3OCCN(CC4CCCO4)[C@@H]3C2)cs1 (some centres not stated) | -16.8%
CSc1ccc2cc(CN(C)CCO)c(=O)[nH]c2c1 | 67%
COCCc1noc(-c2cn(Cc3ccccc3C)nn2)n1 | -13.8%

Structure (SMILES) | Percent Effect
CCNc1ncc(-c2cc(-c3ccn(C)c3)nc(N)c2C#N)cn1 | 5.42%
CN1CCCC[C@@H]2[C@H]1[C@@H](c1ccccc1)CCN2S(=O)(=O)N1CCCC1 | -11%
NC(=O)CCSc1n[nH]c(-c2ccc3c(c2)CCC3)n1 | -2.85%
COc1ccc(C2CCCN2C(=O)c2cc3c([nH]c2=O)CCC3)cc1 (configuration not stated) | 57.9%
O=C(Nc1cccnc1)[C@@H]1C[C@H]2OCC[C@H]2N(Cc2nccs2)C1 | -10.3%
CC(NC(=O)NCC(C)(C)C(N)=O)c1nc(-c2ccccc2)cs1 (configuration not stated) | 55.9%
O=C(CCc1n[nH]c2c1CCCC2)N1C[C@@H]2CC[C@H](C1)N(CC1CC1)C2 | -15.4%
Cc1cccc(CN2C[C@@H]3CCCO[C@@H]3[C@H](Nc3ccccn3)C2)n1 | -13.2%
c1cc(CN2CC[C@H]3CO[C@H](CN4CCOCC4)[C@H]3C2)cs1 | -3.35%
O=C(C1CCOCC1)N1C[C@@H]2[C@@H](C1)OCC(=O)N2Cc1ccncc1 | -12.1%
CCCN1CCN(C(=O)c2ccnc(N)c2)[C@H]2CS(=O)(=O)C[C@H]21 | -5.18%
Cc1cc(S(=O)(=O)Nc2cccc(-n3cccc3)c2)sc1C(=O)O | 74%
CC(C)(C)c1nc(CN(CCC2CCCCC2)CC(N)=O)no1 | 57.2%
CN1CCc2cc(C(=O)N(C)C)c(NCC3CC3)nc2CC1 | -5.51%
CCS(=O)(=O)NCC1CCN(c2cnccn2)CC1 | -18.7%
CC(O)CN1CCC(CNCc2cccc(C(=O)N(C)C)c2)CC1 (configuration not stated) | -0.155%
O=C1O[C@@H]2CN(Cc3cccc(O)c3)C[C@@H]2N1CCCN1CCOCC1 | -3.82%
O=C1CO[C@H]2CN(Cc3cccnc3)C[C@H]2N1 | 0.623%
CCc1cccc(C)c1NC(=O)C1CC(=O)N(Cc2ccccn2)C1 (configuration not stated) | 58.8%
Cc1noc(C)c1CN1C[C@@H]2OCCN(Cc3cnn(C)c3)[C@@H]2C1 | -27.8%
COCCN1C[C@@H]2CN(Cc3ccoc3)CCC[C@]2(C(=O)O)C1 | -27.8%
Cn1ccnc1CN1CCN2C[C@H](Oc3cccc(F)c3)C[C@H]2C1 | 23.6%

Structure (SMILES) | Percent Effect
CN1C(=O)C[C@@H]2[C@@H]1CCN2S(=O)(=O)Cc1ccccc1 | -11.3%
O=C(O)c1c(-c2cncnc2)ncc2c1CCN(CC1CCOC1)C2 (configuration not stated) | -5.14%
Cc1ccc(C(=O)N2CCN(c3ncnc4nc(N)ccc34)CC2)o1 | 65.6%
CCS(=O)(=O)N1C[C@H](c2nc(C)no2)C[C@H]2OCC[C@H]21 | 5.36%
CN(Cc1ccco1)C[C@H]1OC[C@@H]2CCN(Cc3cccs3)C[C@@H]21 | -7.96%
O=C1O[C@@H]2CN(c3ccccn3)C[C@@H]2N1CCCc1ccc(F)cc1 | -15.8%
CCOc1cccc(NS(=O)(=O)c2cc(C(=O)O)cs2)c1 | 0.586%
Cc1ccc(N2CC[C@H]3OCC[C@@]3(C(=O)NCC3CC3)C2)nn1 | -16.8%
Cc1ccc(C(=O)N2C[C@@H](OCC3CCOCC3)[C@H]3OCCC[C@H]32)o1 | -4.11%
Cn1ncc2c1CN(Cc1ccc(F)cc1)CC2COCC1CC1 (configuration not stated) | -20.5%
Fc1cccc(CN2C[C@@H]3CN(c4ncccn4)C[C@@H]3C2)c1 | -4.52%
N#Cc1cc2c(=O)n(CC(O)C(F)(F)F)ccc2[nH]c1=O (configuration not stated) | -25.1%
CCOC(=O)N1CCN(C(=O)C2CC(=O)N(c3ccccc3Br)C2)CC1 (configuration not stated) | 50.9%
O=C(O)[C@]12CCCN(Cc3nccs3)[C@@H]1CCN(c1cnccn1)C2 | -14.4%
CCS(=O)(=O)N1CCc2cc(C(=O)N(C)C)c(NCC3CC3)nc2CC1 | -30.5%
Cc1ccc(N2CC[C@H]3C[C@H](C(=O)NCc4ccco4)O[C@@H]3C2)cc1 | -20.4%
CC(C)N1CCCC(c2cc(C(F)(F)F)nc3nccn23)C1 (configuration not stated) | 24.5%
COC(=O)CNC(=O)c1sc(-c2ccc(Cl)s2)nc1C | 51.9%
CCN(CC)C(=O)c1nnc2ccc(N3CCOCC3)cc2n1 | 51.7%
Cc1nc2c(Nc3cccc(C#N)c3)nc(N)nc2n1C | 58.8%
Fc1ccc(CN2CCO[C@H]3[C@H](OCC4CC4)CC[C@@H]32)cc1 | -2.1%
Cc1ccc(N2C[C@@H]3OCCN(CC4CC4)[C@@H]3C2)nn1 | 0.27%

Structure (SMILES) | Percent Effect
O=C(N[C@@H]1CN(Cc2ccccc2)C[C@@H]2CCCO[C@@H]21)C1CC1 | -12.9%
CNC(=O)c1cc2c(nc1NCC(C)C)CCN(S(=O)(=O)C1CC1)CC2 | -13.9%
Cc1ccc(C)c(OC2CCN(C(=O)NCC(=O)N3CCCC3)CC2)c1 | -7.72%
CCOC(=O)[C@]12CCCN(Cc3ccsc3)C[C@H]1CN(CCOC)C2 | -32.4%
c1cnc(N2C[C@H]3CCN(Cc4ccncc4)C[C@H]3C2)nc1 | -10.9%
COc1cccc(N2CCN(C(=O)C(O)c3cccc(Cl)c3)CC2=O)c1 (configuration not stated) | -13.9%
COCCN1C[C@H]2CN(C(=O)c3ccc4c(c3)OCO4)CCN2C1=O | 8.89%
Cc1cc(F)ccc1C(=O)N1C[C@@H]2COC[C@]2(CN(C)C)C1 | -28.5%
CN1CCc2ccc(NCc3cscn3)cc2C1=O | -2.18%
CS(=O)(=O)N1CCO[C@@H]2CN(Cc3ccncc3)C[C@@H]2C1 | -14.9%
Cc1ccc(NC(=O)c2nc3c(s2)CCCN3C(C)C)cn1 | -9.2%
Cc1noc(C)c1CN1C(=O)[C@H]2CC[C@@H]1CN(Cc1nccs1)C2 | -22.4%
Cc1nc(CN2C(=O)CC[C@@H]3[C@H]2CCN3C(=O)C2CCOCC2)cs1 | -22.6%
O=C(c1cscn1)N1C[C@@H](Oc2cccnc2)[C@H]2OCCC[C@H]21 | 29.5%
CC(NC(=O)NC1CC1)c1nc(-c2ccccc2)cs1 (configuration not stated) | -2.19%
COc1ccc2[nH]cc(-c3ccnc(N4CCC(C)CC4)n3)c2c1 | 71.9%
CC(=O)NCCNC(=O)c1sc(-c2ccc(C)cc2C)nc1C | -6.1%
Cc1nc2cc(C3CCCCN3C(=O)C3CC3)nn2c(O)c1C (configuration not stated) | 9.02%
CN(C)C(=O)c1nnc2ccc(N3CCOCC3)cc2n1 | 11.7%

From ChEMBL document CHEMBL3988442, “University of Dundee, Small-Polar-MMV Screening Library” (2021)
